Common to all, as to assay: DAPPL (digital affinity profiling via proximity ligation, sequencing); 10 mM Tris-HCl pH 7.5, 50 mM NaCl, 1 mM DTT, 4% glycerol, room temperature, 30 min; GST-TFs on glutathione beads, 16-mer random dsDNA library, 0.1% formaldehyde crosslink after washing; high values mean tight binding
Conditions in all cases: protein: recombinant; tags: N-terminal GST; dsDNA, one strand shown

Assay [1] concerns the target T1, ELK1 (Homo sapiens, UniProt P19419 1-428).
T1 sequence: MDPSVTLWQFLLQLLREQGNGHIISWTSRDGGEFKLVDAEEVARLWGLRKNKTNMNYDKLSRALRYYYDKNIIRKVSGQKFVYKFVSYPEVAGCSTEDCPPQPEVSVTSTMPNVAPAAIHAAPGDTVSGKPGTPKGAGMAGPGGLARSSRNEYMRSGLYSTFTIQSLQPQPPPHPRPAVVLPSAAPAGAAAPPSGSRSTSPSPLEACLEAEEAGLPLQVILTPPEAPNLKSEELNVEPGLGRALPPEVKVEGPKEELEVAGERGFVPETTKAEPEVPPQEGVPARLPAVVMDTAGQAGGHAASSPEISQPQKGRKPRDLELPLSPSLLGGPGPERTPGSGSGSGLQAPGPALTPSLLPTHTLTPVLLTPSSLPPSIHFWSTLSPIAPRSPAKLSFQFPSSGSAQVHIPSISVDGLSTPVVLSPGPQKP
Summed up:
(§1)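 Beads coated with glutathione captured GST-fused human transcription factors that had been expressed in yeast, and the factors were then given DNA barcodes and pooled with a tag-only sample. The pools were incubated with 200 nmole of a random double-stranded 16-mer DNA library in Tris/NaCl/DTT/glycerol buffer for 30 min at room temperature, washed, crosslinked with 0.1% formaldehyde and proximity-ligated with BsaI/T4 ligase at 37 °C for 1 h. PCR amplification and Illumina NextSeq500 sequencing came last. Binding signal is each hexamer's read frequency for a factor divided by its frequency for the tag-only sample.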

In assay [2] the target is ELF1 (Homo sapiens, UniProt P32519 1-619). Summed up: as §1
Assay [3] addresses T2, EHF (Homo sapiens, UniProt Q9NZC4 1-300).
T2 sequence: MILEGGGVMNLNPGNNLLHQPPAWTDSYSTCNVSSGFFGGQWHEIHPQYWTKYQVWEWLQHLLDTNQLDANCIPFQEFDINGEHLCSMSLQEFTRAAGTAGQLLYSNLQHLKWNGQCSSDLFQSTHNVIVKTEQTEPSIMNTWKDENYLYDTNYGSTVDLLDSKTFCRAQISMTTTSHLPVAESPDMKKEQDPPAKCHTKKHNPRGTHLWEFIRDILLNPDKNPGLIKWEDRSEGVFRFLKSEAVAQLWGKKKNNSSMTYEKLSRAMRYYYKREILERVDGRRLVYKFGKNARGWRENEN
Summed up:
as §1

The target in assay [4] is SPI1 (Homo sapiens, UniProt P17947 1-270). In outline:
as §1

The target in assay [5] is T3, FEV (Homo sapiens, UniProt Q99581 1-238).
T3 sequence: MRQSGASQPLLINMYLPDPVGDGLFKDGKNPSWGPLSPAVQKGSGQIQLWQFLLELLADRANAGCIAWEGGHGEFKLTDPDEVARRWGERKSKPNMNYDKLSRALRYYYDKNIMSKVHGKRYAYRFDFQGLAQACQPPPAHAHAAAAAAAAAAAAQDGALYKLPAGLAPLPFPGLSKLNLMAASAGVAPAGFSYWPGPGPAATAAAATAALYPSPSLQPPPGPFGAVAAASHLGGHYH
In outline: as §1

The target in assay [6] is ETV5 (Homo sapiens, UniProt P41161 1-510). In outline: as §1
Assay [7] concerns the target T4, ELK4 (Homo sapiens, UniProt P28324-2 1-405).
T4 sequence: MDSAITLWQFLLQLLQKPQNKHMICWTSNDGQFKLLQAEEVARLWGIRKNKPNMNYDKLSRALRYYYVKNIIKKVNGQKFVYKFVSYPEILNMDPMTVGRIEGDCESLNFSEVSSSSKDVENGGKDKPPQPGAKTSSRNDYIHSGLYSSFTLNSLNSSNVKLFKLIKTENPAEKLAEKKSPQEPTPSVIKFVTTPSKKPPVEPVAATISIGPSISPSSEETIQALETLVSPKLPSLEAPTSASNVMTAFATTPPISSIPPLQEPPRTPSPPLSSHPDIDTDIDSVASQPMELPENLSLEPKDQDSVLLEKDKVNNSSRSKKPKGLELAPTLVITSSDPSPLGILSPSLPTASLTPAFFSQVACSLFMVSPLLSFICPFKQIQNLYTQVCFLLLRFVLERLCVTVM
Summed up:
as §1

Assay [8] has as its target T5, ETV2 (Homo sapiens, UniProt O00321 1-342).
T5 sequence: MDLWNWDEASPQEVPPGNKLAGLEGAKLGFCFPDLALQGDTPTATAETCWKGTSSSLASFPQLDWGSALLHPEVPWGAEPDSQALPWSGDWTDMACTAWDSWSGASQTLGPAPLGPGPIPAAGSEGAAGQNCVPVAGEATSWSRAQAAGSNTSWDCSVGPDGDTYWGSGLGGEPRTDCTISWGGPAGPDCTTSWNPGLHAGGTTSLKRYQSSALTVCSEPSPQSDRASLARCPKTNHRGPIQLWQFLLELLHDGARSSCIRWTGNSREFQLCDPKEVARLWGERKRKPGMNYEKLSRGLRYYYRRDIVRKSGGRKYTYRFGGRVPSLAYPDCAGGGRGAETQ
Summed up:
as §1

The target in assay [9] is T6, ERF (Homo sapiens, UniProt P50548 1-548).
T6 sequence: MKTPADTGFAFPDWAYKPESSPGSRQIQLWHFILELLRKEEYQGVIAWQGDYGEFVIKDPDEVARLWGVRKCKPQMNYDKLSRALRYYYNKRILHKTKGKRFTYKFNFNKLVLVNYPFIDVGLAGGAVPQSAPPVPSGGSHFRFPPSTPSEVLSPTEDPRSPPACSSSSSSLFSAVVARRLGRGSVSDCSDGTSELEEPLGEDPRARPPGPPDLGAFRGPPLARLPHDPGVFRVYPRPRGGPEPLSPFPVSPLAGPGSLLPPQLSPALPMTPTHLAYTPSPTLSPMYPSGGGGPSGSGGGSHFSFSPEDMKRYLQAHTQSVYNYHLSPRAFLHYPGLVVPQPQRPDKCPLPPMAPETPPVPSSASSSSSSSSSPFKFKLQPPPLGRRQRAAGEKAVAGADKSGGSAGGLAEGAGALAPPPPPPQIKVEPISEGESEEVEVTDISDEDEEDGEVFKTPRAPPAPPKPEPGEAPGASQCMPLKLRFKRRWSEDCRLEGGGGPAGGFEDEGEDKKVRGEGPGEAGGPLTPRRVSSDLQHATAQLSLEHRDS
Summed up:
as §1

In assay [10] the target is T7, ETV7 (Homo sapiens, UniProt Q9Y603 1-341).
T7 sequence: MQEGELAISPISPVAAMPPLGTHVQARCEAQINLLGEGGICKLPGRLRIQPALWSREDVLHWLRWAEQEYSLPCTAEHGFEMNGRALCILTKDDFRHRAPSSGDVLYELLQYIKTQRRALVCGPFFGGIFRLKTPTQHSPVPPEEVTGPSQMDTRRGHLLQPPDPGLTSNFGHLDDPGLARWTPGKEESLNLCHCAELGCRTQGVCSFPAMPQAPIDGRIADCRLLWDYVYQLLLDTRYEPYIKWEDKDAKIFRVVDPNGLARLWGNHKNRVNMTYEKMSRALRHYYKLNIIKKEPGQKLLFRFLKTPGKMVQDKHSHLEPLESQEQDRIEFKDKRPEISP
In outline:
as §1

The target of assay [11] is T8, ETV3 (Homo sapiens, UniProt P41162-2 1-143).
T8 sequence: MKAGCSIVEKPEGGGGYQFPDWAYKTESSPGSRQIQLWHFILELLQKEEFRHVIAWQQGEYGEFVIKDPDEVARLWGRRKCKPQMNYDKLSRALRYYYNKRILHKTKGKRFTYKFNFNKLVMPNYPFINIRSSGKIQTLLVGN
Summed up:
as §1

From publication PMC7862700, “An all-to-all approach to the identification of sequence-specific readers for epigenetic DNA modifications on cytosine” come the findings set out here.

Chain of ETV5 (P41161 whole entry): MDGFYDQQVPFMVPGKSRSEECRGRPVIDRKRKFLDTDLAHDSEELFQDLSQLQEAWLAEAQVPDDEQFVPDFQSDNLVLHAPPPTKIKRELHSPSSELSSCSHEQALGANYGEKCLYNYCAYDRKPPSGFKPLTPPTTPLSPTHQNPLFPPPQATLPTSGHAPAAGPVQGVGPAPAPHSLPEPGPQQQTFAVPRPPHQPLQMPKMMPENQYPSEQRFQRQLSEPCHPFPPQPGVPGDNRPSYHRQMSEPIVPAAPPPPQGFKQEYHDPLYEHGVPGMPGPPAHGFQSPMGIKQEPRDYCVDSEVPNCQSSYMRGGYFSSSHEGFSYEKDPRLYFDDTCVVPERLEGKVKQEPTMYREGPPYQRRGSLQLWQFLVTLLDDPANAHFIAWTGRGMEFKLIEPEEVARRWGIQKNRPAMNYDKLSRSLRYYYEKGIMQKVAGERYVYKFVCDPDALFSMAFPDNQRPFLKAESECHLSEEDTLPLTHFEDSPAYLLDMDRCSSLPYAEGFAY
Chain of ELF1 (P32519 whole entry): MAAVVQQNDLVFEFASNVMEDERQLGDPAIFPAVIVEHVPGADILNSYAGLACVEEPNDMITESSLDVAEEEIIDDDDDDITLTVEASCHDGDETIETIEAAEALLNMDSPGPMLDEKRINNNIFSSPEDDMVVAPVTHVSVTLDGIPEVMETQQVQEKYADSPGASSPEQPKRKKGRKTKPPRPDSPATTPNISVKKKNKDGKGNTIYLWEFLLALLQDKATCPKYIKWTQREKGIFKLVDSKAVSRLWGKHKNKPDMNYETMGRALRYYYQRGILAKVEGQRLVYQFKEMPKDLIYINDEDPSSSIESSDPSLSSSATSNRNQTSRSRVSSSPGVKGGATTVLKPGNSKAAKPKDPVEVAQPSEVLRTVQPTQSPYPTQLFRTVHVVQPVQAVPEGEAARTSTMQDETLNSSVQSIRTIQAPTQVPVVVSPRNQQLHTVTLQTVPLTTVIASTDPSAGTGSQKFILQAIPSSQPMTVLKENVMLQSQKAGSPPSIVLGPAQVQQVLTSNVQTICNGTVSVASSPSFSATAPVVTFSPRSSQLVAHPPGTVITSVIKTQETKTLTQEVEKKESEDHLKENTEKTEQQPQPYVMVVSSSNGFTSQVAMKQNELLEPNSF

On to GCTAAC, for which the binding signal in assay [1] was 1.1 fold enrichment (6-mer frequency, TF over GST control); in assay [2], 1.04 fold enrichment (6-mer frequency, TF over GST control); in assay [3], 1.03 fold enrichment (6-mer frequency, TF over GST control); in assay [4], 1.1 fold enrichment (6-mer frequency, TF over GST control); in assay [5], 1.03 fold enrichment (6-mer frequency, TF over GST control); in [6], 1.06 fold enrichment (6-mer frequency, TF over GST control). Moreover, the binding signal in [7] is 1.05 fold enrichment (6-mer frequency, TF over GST control); in assay [8], 1.07 fold enrichment (6-mer frequency, TF over GST control); in assay [9] it was 1.03 fold enrichment (6-mer frequency, TF over GST control); in assay [10], 1.09 fold enrichment (6-mer frequency, TF over GST control); in assay [11], 1 fold enrichment (6-mer frequency, TF over GST control).
